The record followed here is the supplement of paper PMC13380429.

Structures are written as SMILES.

In assay [1] the test system is Vero E6 infected with SARS-CoV-2. Briefly: morphology score (similarity to uninfected cells); higher = more like uninfected cells. The settings on record: 24 h.
Assay [2] has the same test system. The assay can be described thus: SARS-CoV-2 infection rate relative to infected DMSO; higher = more infection, active = 60 or less. Particulars: 24 h.

With `C[C@H](Cn1cnc2c(N)ncnc21)OCP(=O)(O)O` [tenofovir] (10 µM), the morphology score in assay [1] was -0.0359. Moreover, the SARS-CoV-2 infection rate in assay [2] was 105% (inactive).

`O=c1n(CC2CO2)c(=O)n(CC2CO2)c(=O)n1CC1CO1` (stereo not drawn) [teroxirone] (10 µM): the morphology score in assay [1] was -0.0418. Moreover, the SARS-CoV-2 infection rate in assay [2] is 115% (inactive).

With `Cc1cc2c(cc1CC(=O)c1sccc1S(=O)(=O)Nc1onc(C)c1Cl)OCO2` [sitaxentan] (10 µM), in assay [1], the morphology score is 0.015. Also, the SARS-CoV-2 infection rate in assay [2] was 101% (inactive).

On to `N=C(N)NCCC[C@@H](N)C(=O)N[C@@H](CCCNC(=N)N)C(=O)N1CCC[C@H]1C(=O)N1C[C@H](O)C[C@H]1C(=O)NCC(=O)N[C@@H](Cc1cccs1)C(=O)N[C@@H](CO)C(=O)N1Cc2ccccc2C[C@@H]1C(=O)N1[C@H](C(=O)N[C@@H](CCCNC(=N)N)C(=O)O)C[C@@H]2CCCC[C@@H]21` [icatibant-acetate] (10 µM), for which the morphology score in assay [1] came to 0.105. In addition, in assay [2], the SARS-CoV-2 infection rate was 102% (inactive).

As to `O=C(O)CC(S)C(=O)O` (stereo not drawn) [mercaptosuccinic-acid] (10 µM), the morphology score in assay [1] was -0.089. Moreover, the SARS-CoV-2 infection rate in assay [2] is 108% (inactive).

`CCCC(=O)O[C@]1(C(=O)CO)CC[C@H]2[C@@H]3CCC4=CC(=O)CC[C@]4(C)[C@H]3[C@@H](O)C[C@@]21C` [hydrocortisone-butyrate] (10 µM): in assay [1], the morphology score was -0.0651. The SARS-CoV-2 infection rate in assay [2] is 102% (inactive).

As to `COC[C@@H](NC(C)=O)C(=O)NCc1ccccc1` [Lacosamide] (10 µM), the morphology score in assay [1] is -0.1. For the same compound, the SARS-CoV-2 infection rate in assay [2] is 103% (inactive).

For the compound `CC(=O)OC[C@H]1O[C@@H](n2ccc(=O)[nH]c2=O)[C@H](OC(C)=O)[C@@H]1OC(C)=O` [uridine-triacetate] (10 µM), in assay [1], the morphology score is -0.0249. Moreover, the SARS-CoV-2 infection rate in assay [2] was 112% (inactive).

In turn, `Cc1cc(Nc2cc(CN3CCOCC3)c3nc(C)c(Cc4ccc(Cl)cc4F)n3n2)n[nH]1` (0.833333 µM) had a morphology score in assay [1] of -0.0116. The SARS-CoV-2 infection rate in assay [2] is 107% (inactive).

Compound `CCN(CC)CCNC(=O)c1ccc(N)cc1` [procainamide] (10 µM) displayed a morphology score in assay [1] of 0.00737. In addition, in assay [2], the SARS-CoV-2 infection rate is 116% (inactive).

With `Oc1ccc(-c2nc(-c3ccc(F)cc3)c(-c3ccncc3)[nH]2)cc1` (10 µM), the morphology score in assay [1] was determined as 0.313. Further, in assay [2], the SARS-CoV-2 infection rate was 71% (inactive).

Compound `COC[C@H]1OC(=O)c2coc3c2[C@@]1(C)C1=C(C3=O)[C@@H]2CCC(=O)[C@@]2(C)C[C@H]1OC(C)=O` [wortmannin] (0.833333 µM) registered a morphology score in assay [1] of 0.26. In assay [2], the SARS-CoV-2 infection rate was 79.5% (inactive).

In assay [1], `O=c1c2ccccc2nc2n1CCc1c-2[nH]c2ccccc12` [rutaecarpine] (10 µM) yielded a morphology score of 0.246. For the same compound, the SARS-CoV-2 infection rate in assay [2] is 105% (inactive).

The compound `CCOC(=O)c1c(C)n(C)c2ccc(O)cc12` [mecarbinate] (10 µM) yielded a morphology score in assay [1] of 0.132. In addition, the SARS-CoV-2 infection rate in assay [2] is 112% (inactive).

In turn, `C[C@@H]1[C@H](O)[C@@H](C)/C=C/C=C/C=C/C=C/C=C/C=C/C=C/[C@H](O[C@@H]2O[C@H](C)[C@@H](O)[C@H](N)[C@@H]2O)C[C@@H]2O[C@](O)(C[C@@H](O)C[C@@H](O)[C@H](O)CC[C@@H](O)C[C@@H](O)CC(=O)O[C@H]1C)C[C@H](O)[C@H]2C(=O)O` [amphotericin-b] (10 µM) showed a morphology score in assay [1] of 0.132. The SARS-CoV-2 infection rate in assay [2] is 107% (inactive).

The compound `Cn1c(CNc2ccc(C(=N)N)cc2)nc2cc(C(=O)N(CCC(=O)O)c3ccccn3)ccc21` [dabigatran] (10 µM) had a morphology score in assay [1] of 0.269. Moreover, the SARS-CoV-2 infection rate in assay [2] was 96% (inactive).

In assay [1], `CC(O)c1cc(C(=O)N[C@@H](C)Cn2ccc(-c3ccc(C#N)c(Cl)c3)n2)n[nH]1` (stereo partly drawn) (10 µM) showed a morphology score of 0.201. The SARS-CoV-2 infection rate in assay [2] was 106% (inactive).

`COc1ccc2nc3ccc(Cl)cc3c(SCCCN)c2c1` (10 µM): the morphology score in assay [1] came out at 0.0488. Further, in assay [2], the SARS-CoV-2 infection rate is 91.5% (inactive).

As for `Cn1nnc(-c2ccc(-c3ccc(N4C[C@H](CO)OC4=O)cc3F)cn2)n1` [tedizolid] (10 µM), the morphology score in assay [1] amounted to 0.127. Also, the SARS-CoV-2 infection rate in assay [2] is 100% (inactive).

As for `CCN1CCC(n2cc(CNc3cc(Cl)c4ncc(C#N)c(Nc5ccc(F)c(Cl)c5)c4c3)nn2)CC1` [cot-inhibitor-2] (10 µM), the morphology score in assay [1] amounted to 0.683. Moreover, the SARS-CoV-2 infection rate in assay [2] was 40.5% (active).

The compound `Cc1ncc([N+](=O)[O-])n1CC(O)CN1CCOCC1` (stereo not drawn) [morinidazole] (10 µM) had a morphology score in assay [1] of 0.12. Also, the SARS-CoV-2 infection rate in assay [2] was 111% (inactive).

`Cc1cc(-c2ncc(CC(=O)Nc3ccc(-c4cnccn4)cn3)cc2C)ccn1` (10 µM) came in with a morphology score in assay [1] of -0.0828. In addition, the SARS-CoV-2 infection rate in assay [2] was 111% (inactive).

`Cn1cncc1[C@@](N)(c1ccc(Cl)cc1)c1ccc2c(c1)c(-c1cccc(Cl)c1)cc(=O)n2C` [tipifarnib] (0.833333 µM): in assay [1], the morphology score was found to be 0.398. Further, in assay [2], the SARS-CoV-2 infection rate is 89% (inactive).

For the compound `CCN1CCN(C(=O)N[C@@H](C(=O)N[C@@H]2C(=O)N3[C@@H]2SC(C)(C)[C@@H]3C(=O)O)c2ccccc2)C(=O)C1=O` [piperacillin] (10 µM), the morphology score in assay [1] amounted to 0.11. In addition, the SARS-CoV-2 infection rate in assay [2] is 96% (inactive).
